In PubChem BioAssay (NCI):
This is part of a sample that, as a whole, favours compounds with a hit. Of some 83,000 tested, about 20% had one in any assay.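 Cells were grown in 96-well plates and exposed to the test compound at a single concentration for 48 hours; results are reported as percent growth, with values below 10 considered active.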 A number with no mark means an inactive call. Activity calls are given as the source filed them.

Tests used:
Assay in all cases: NCI-60 one-dose screen, 48 h (100 = growth as untreated, 0 = no growth, -100 = all killed)
[1] = tested on: NCI-H23 lung; settings: 10 µM unless noted
[2] = tested on: NCI-H226 lung; settings: 10 µM unless noted
[3] = tested on: NCI-H322M lung; settings: 10 µM unless noted
[4] = tested on: HOP-62 NSCLC; settings: 10 µM unless noted
[5] = tested on: NCI-H460 lung; settings: 10 µM unless noted
[6] = tested on: HOP-92 NSCLC; settings: 10 µM
[7] = tested on: A549/ATCC NSCLC; settings: 10 µM unless noted
[8] = tested on: 786-0 renal; settings: 10 µM unless noted
[9] = tested on: COLO 205 colon; settings: 10 µM unless noted
[10] = tested on: NCI-H522 lung; settings: 10 µM unless noted

Structure (SMILES)	growth [1]	growth [2]	growth [3]	growth [4]	growth [5]	growth [6]	growth [7]	growth [8]	growth [9]	growth [10]
C[C@@H](Nc1c(C#N)cnc2ccc(-c3cnc(Cl)c(NS(C)(=O)=O)c3)cc12)c1ccccc1	6.8% (active)	-3.88% (active)	12.1%	11.6%	2.56% (active)	-14.5% (active)	4.78% (active)	4.25% (active)	16.5%	
O=C1Nc2ccccc2/C1=C/c1ccc(CO)n1-c1ccc(Cl)cc1	67%	81%	102%	59.7%	35.6%	75.4%	59%	88.4%	71.8%	53.7%
CCc1nn2c(C)cc(C)nc2c1Cc1ccc(/C=C/CN2CCN(CCOCCOCCN3CCN(C/C=C/c4ccc(Cc5c(CC)nn6c(C)cc(C)nc56)cc4)CC3)CC2)cc1	26.2%	67.9%	7.19% (active)	18.7%	-63.8% (active)	-5.1% (active)	11.7%	-79.3% (active)	-48.5% (active)	-47.9% (active)
Cn1ccnc1C(=O)/C=C/c1ccc(CNC(=O)c2ccc(S(F)(F)(F)(F)F)cc2)cc1	3.4% (active)	27%	7.63% (active)	17.5%	-18.1% (active)	74.3%	16%	13.1%	41.8%	29.5%
Cn1ccnc1C(=O)/C=C/c1ccc(NC(=O)c2c(F)c(F)c(F)c(F)c2F)cc1	97.6%	103%	94.8%	120%	105%	123%	101%	101%	124%	94.3%
Cc1ccc2c(c1)Oc1nc(N)c(C#N)c(N)c1C2Sc1ccc(F)cc1 (centres undefined)	-88.2% (active)	-50.6% (active)	-98.7% (active)	-86.3% (active)	-50.4% (active)	-93.6% (active)	-82.2% (active)	-97.3% (active)	-49.7% (active)	-58.1% (active)
O=C(CSc1nnc(-c2ccc3nc(-c4ccccc4)[nH]c3c2)o1)Nc1ccc(C(=O)/C=C/c2ccccc2)cc1	100%	106%	102%	104%	113%	149%	106%	102%	110%	93.4%
CS(=O)(=O)Nc1cc(-c2ccc3ncc(C#N)c(NCc4ccccc4F)c3c2)cnc1Cl	1.49% (active)	14.6%	12.9%	0.205% (active)	5.08% (active)	-10.9% (active)	7.89% (active)	11.4%	-24.7% (active)	14.1%
Cc1ccc(-c2nnc(SCc3ccc(O)c4ncccc34)n2-c2ccccc2)cc1	15.6%	24.4%	19.6%	10.6%	-15.8% (active)	-12.5% (active)	11.3%	25%	25.6%	-5.09% (active)
COc1cc(/C=C2\C(=O)Nc3ccccc32)ccc1OCc1ccc(F)cc1	99%	100%	103%	100%	86.4%	99.8%	108%	107%	111%	91.9%
